# From PubChem BioAssay (EPA / NIEHS)
# “And” between values parts separate entries of the source, which are not always exact repeats. Equal entries are not always repeated. Results filed as inconclusive are left out. A structure can be active in one record and inactive in another. The source made the active and inactive calls. Rule for the calls: active = hit-call score of the fitted dose curve at least 0.9, where 1 is the maximum; inconclusive = response in the unintended direction; inactive = score below 0.9.
# Key:
# [1] = ATG_XTT_Cytotoxicity: Cytotoxicity Assessment in the Attagene TRANS-FACTORIAL HepG2 Assay (AID 2283584);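 for AC50: cells exposed to compound for 24 h before reading; active means loss of viability signal versus DMSO baseline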
# Outline: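 Cells: human HepG2, transiently transfected with MRTU reporter constructs. Exposure 24 h. Readout: XTT, cell number. Baseline/neg ctrl DMSO; loss-of-signal scored.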
# [2] = TOX21_p53_BLA_p2_viability: Viability Assessment in the Tox21 HCT-116 p53 Agonism Beta-lactamase Assay, Phase 2 (AID 2283591);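 note: compound exposure lasted 16 h at 37 °C; actives lower the ATP signal meaning cytotoxicity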
# Outline: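 HCT-116 p53-bla cells (4000/well) rested 5 h at 37C, then received compounds in DMSO (217-fold dilution) for 16 h at 37C, 5% CO2. After the CCF4 read, CellTiter-Glo was added; ATP luminescence was read after 30 min at room temperature.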
# [3] = target: Cellular tumor antigen p53 (Homo sapiens) (UniProt P04637); experiment: TOX21_p53_BLA_p2_ratio: Tox21 HCT-116 p53 Agonism Beta-lactamase Assay, Ratio, Phase 2 (AID 2283592)
# Outline: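 Plated HCT116 p53-bla cells (4000/well) received compound after 5 h, then 16 h at 37C/5% CO2. CCF4-AM added, 2 h RT. Ratio of 460 to 530 nm emission taken as the p53 reporter signal.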
# [4] = TOX21_p53_BLA_p3_viability: Viability Assessment in the Tox21 HCT-116 p53 Agonism Beta-lactamase Assay, Phase 3 (AID 2283593);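 note: cells exposed to compound for 16 h before reading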
# Outline: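 HCT-116 cells (4000/well) rested 5 h at 37C, then got DMSO compounds by pin tool (217-fold dilution) for 16 h at 37C, 5% CO2. After the bla read, CellTiter-Glo was added and luminescence read at 30 min, room temperature.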
# [5] = TOX21_p53_BLA_p4_viability: Viability Assessment in the Tox21 HCT-116 p53 Agonism Beta-lactamase Assay, Phase 4 (AID 2283597);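 note: hits lower the luminescence signal meaning cytotoxicity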
# Outline: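 Readout: ATP luminescence (CellTiter-Glo), measured 30 min after reagent addition at RT. The reagent followed a 2 h CCF4-AM incubation, and the cells had been exposed to compound for 16 h at 37C.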
# [6] = target: Cellular tumor antigen p53 (Homo sapiens) (UniProt P04637); experiment: TOX21_p53_BLA_p5_ratio: Tox21 HCT-116 p53 Agonism Beta-lactamase Assay, Ratio, Phase 5 (AID 2283599)
# Outline: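 HCT-116 cells carrying a p53-inducible beta-lactamase reporter were seeded at 4000 cells/well and dosed after 5 h with compound in DMSO (217-fold dilution). After 16 h at 37C, CCF4-AM substrate was added for 2 h, and the 460/530 nm emission ratio was scored as gain-of-signal versus DMSO.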
# [7] = TOX21_p53_BLA_p5_viability: Viability Assessment in the Tox21 HCT-116 p53 Agonism Beta-lactamase Assay, Phase 5 (AID 2283600)
# Outline: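 Workflow: seed 4000 cells per well, wait 5 h, add compounds (DMSO, 217-fold dilution), incubate 16 h, load CCF4-AM 2 h, add CellTiter-Glo, read luminescence after 30 min.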
# [8] = target: Cellular tumor antigen p53 (Homo sapiens) (UniProt P04637); experiment: TOX21_p53_BLA_p4_ratio: Tox21 HCT-116 p53 Agonism Beta-lactamase Assay, Ratio, Phase 4 (AID 2283601)
# Outline: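 HCT116 cells carrying an inducible beta-lactamase reporter were plated at 4000 cells/well, rested 5 h, then exposed to compounds in DMSO (217-fold dilution) for 16 h at 37C. CCF4-AM substrate was loaded 2 h at room temperature; 460/530 nm emission ratio scored gain-of-signal versus DMSO.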
# [9] = target: Cellular tumor antigen p53 (Homo sapiens) (UniProt P04637); experiment: TOX21_p53_BLA_p3_ratio: Tox21 HCT-116 p53 Agonism Beta-lactamase Assay, Ratio, Phase 3 (AID 2283596)
# Outline: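 Cells were seeded at 4000/well, rested 5 h at 37C, then dosed with DMSO compound solutions (217-fold dilution) for 16 h. CCF4-AM substrate was loaded for 2 h at room temperature, and the 460/530 nm emission ratio was fitted for gain of signal versus DMSO.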
# Sequence of Cellular tumor antigen p53 (Homo sapiens) (P04637 whole entry, looked up): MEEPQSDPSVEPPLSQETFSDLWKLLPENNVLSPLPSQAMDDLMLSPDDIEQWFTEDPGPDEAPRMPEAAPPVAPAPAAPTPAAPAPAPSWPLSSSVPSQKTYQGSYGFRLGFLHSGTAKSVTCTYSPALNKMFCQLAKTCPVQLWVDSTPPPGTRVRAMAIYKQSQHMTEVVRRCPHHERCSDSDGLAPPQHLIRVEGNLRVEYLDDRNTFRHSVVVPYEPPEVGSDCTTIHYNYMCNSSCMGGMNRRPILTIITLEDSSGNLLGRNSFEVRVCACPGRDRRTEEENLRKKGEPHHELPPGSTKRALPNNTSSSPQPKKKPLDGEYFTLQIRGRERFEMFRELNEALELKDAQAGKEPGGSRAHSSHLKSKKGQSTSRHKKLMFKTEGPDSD
structure (smiles),measurement,setting,value
CCCCC(CC)COC(=O)c1ccc(O)cc1 (stereo unspecified),AC50,[1],100 µM (active) and 121 µM (active)
same,AC50,[2],41.9 µM (active) and 67.8 µM (active)
same,AC50,[3],76.7 µM (active) and 74.7 µM (active)
same,AC50,[4],84.1 µM (active)
same,outcome,[4],inactive
same,AC50,[5],72.2 µM (active) and 45.9 µM (active)
same,AC50,[6],69.4 µM (active) and 62.4 µM (active)
same,AC50,[7],56.6 µM (active) and 66.6 µM (active)
same,AC50,[8],86 µM (active) and 72.3 µM (active)
Clc1ccc(C(c2ccccc2Cl)C(Cl)Cl)cc1 (stereo unspecified),AC50,[1],148 µM (active)
same,outcome,[1],inactive
same,AC50,[2],46.1 µM (active) and 30.1 µM (active)
same,AC50,[3],83.3 µM (active) and 39.1 µM (active)
same,AC50,[4],67.7 µM (active) and 31.2 µM (active)
same,AC50,[9],55.9 µM (active) and 37.2 µM (active)
same,AC50,[5],64.3 µM (active) and 25.8 µM (active)
same,AC50,[6],83.4 µM (active) and 42.3 µM (active)
same,AC50,[7],72.7 µM (active) and 35.9 µM (active)
same,AC50,[8],82.4 µM (active) and 36.6 µM (active)
O=C1c2ccccc2C(=O)c2c(O)ccc(O)c21,outcome,[1],inactive
same,outcome,[2],inactive
same,outcome,[3],inactive
same,outcome,[4],inactive
same,outcome,[9],inactive
same,outcome,[5],inactive
same,outcome,[6],inactive
same,outcome,[7],inactive
same,outcome,[8],inactive
CCOc1ccc(NC(=O)CC(C)O)cc1 (stereo unspecified),outcome,[1],inactive
same,outcome,[2],inactive
same,outcome,[3],inactive
same,outcome,[4],inactive
same,outcome,[9],inactive
same,outcome,[5],inactive
same,outcome,[6],inactive
same,outcome,[7],inactive
same,outcome,[8],inactive
CCOC(=O)CN,outcome,[1],inactive
CC1(C)COCN1,outcome,[1],inactive
CCOC(=O)C(C#N)=C(c1ccccc1)c1ccccc1,outcome,[1],inactive
same,outcome,[2],inactive
same,outcome,[3],inactive
same,outcome,[4],inactive
same,outcome,[9],inactive
same,outcome,[5],inactive
same,outcome,[6],inactive
same,outcome,[7],inactive
same,outcome,[8],inactive
CCN(CCN)c1cccc(C)c1,outcome,[1],inactive
same,outcome,[2],inactive
same,outcome,[3],inactive
same,outcome,[4],inactive
same,outcome,[9],inactive
same,outcome,[5],inactive
same,outcome,[6],inactive
same,outcome,[7],inactive
CCCCOCC,outcome,[1],inactive
CCCC(C)=O,outcome,[1],inactive
same,outcome,[2],inactive
same,outcome,[3],inactive
same,outcome,[4],inactive
same,outcome,[9],inactive
same,outcome,[5],inactive
same,outcome,[6],inactive
same,outcome,[7],inactive
same,outcome,[8],inactive
CCN(CCC#N)c1ccc(N=Nc2ccc([N+](=O)[O-])cc2)cc1,outcome,[1],inactive
Nc1ccc(N)c2c1C(=O)c1ccccc1C2=O,outcome,[1],inactive
same,outcome,[2],inactive
same,AC50,[3],7.9 µM (active)
same,outcome,[4],inactive
same,outcome,[9],inactive
same,outcome,[5],inactive
same,outcome,[6],inactive
same,outcome,[7],inactive
same,AC50,[8],13 µM (active)
COc1ccc(OC)c(N=Nc2c(O)ccc3ccccc23)c1,outcome,[1],inactive
C=C(CC(=O)O)C(=O)O,outcome,[1],inactive
same,outcome,[2],inactive
same,outcome,[3],inactive
same,outcome,[4],inactive
same,outcome,[9],inactive
same,outcome,[5],inactive
same,outcome,[6],inactive
same,outcome,[7],inactive
same,outcome,[8],inactive
CSc1c(Cl)c(Cl)c(Cl)c(Cl)c1Cl,outcome,[1],inactive
same,outcome,[2],inactive
same,outcome,[3],inactive
same,AC50,[4],45.9 µM (active)
same,outcome,[9],inactive
same,outcome,[5],inactive
same,outcome,[6],inactive
same,outcome,[7],inactive
same,outcome,[8],inactive
Cc1c(OCC(F)(F)F)ccnc1CS(=O)c1nc2ccccc2[nH]1 (stereo unspecified),outcome,[1],inactive
same,outcome,[2],inactive
same,outcome,[3],inactive
same,outcome,[4],inactive
same,outcome,[9],inactive
same,outcome,[5],inactive
same,outcome,[6],inactive
same,outcome,[7],inactive
same,outcome,[8],inactive
CCCCCCCCCCCC(=O)OCC(O)CO (stereo unspecified),outcome,[1],inactive
C=CC(C)C#N (stereo unspecified),outcome,[1],inactive
CN1C(=O)c2ccccc2C1=O,outcome,[1],inactive
same,outcome,[2],inactive
same,outcome,[3],inactive
same,outcome,[4],inactive
same,outcome,[9],inactive
same,outcome,[5],inactive
same,outcome,[6],inactive
same,outcome,[7],inactive
same,outcome,[8],inactive
O=CCc1ccccc1,outcome,[1],inactive
same,outcome,[2],inactive
same,outcome,[3],inactive
same,outcome,[4],inactive
same,outcome,[5],inactive
same,outcome,[7],inactive
same,outcome,[8],inactive
Cc1ccc2c(c1)C(=O)OC2=O,outcome,[1],inactive
same,outcome,[2],inactive
same,outcome,[3],inactive
same,outcome,[4],inactive
same,outcome,[5],inactive
same,outcome,[6],inactive
same,outcome,[7],inactive
same,outcome,[8],inactive
CCCCCC(C=O)=Cc1ccccc1,outcome,[1],inactive
same,outcome,[2],inactive
same,outcome,[3],inactive
same,outcome,[4],inactive
same,outcome,[5],inactive
same,outcome,[6],inactive
same,outcome,[8],inactive
CCOCCOCCOCC,outcome,[1],inactive
same,outcome,[2],inactive
same,outcome,[3],inactive
same,outcome,[4],inactive
same,outcome,[6],inactive
CCC(C)c1cc([N+](=O)[O-])cc([N+](=O)[O-])c1OC(=O)OC(C)C (stereo unspecified),outcome,[1],inactive
same,outcome,[2],inactive
same,AC50,[3],7.55 µM (active)
same,outcome,[4],inactive
same,outcome,[5],inactive
same,AC50,[6],36.9 µM (active)
same,outcome,[7],inactive
same,outcome,[8],inactive
CCOC(=O)COC(=O)c1cc(Oc2ccc(C(F)(F)F)cc2Cl)ccc1[N+](=O)[O-],outcome,[1],inactive
same,outcome,[2],inactive
same,outcome,[3],inactive
same,outcome,[4],inactive
same,outcome,[5],inactive
same,outcome,[7],inactive
